Bioassay records from PubChem.
In the library only some 19% were active in any assay of this set; here they are far more common.
KB-3-1 cytotox: qHTS assay for MDR1-selective chemotherapeutics: Primary screen using the parental adenocarcinoma cell KB-3-1; KB-3-1 viability, CellTiter-Glo ATP luminescence, 72 h; Potency, µM (series often up to 46.1 µM), usual class: cytotoxic; 400,000 tested, 1.4% active; AID 1347075, 2019; also: nearly all actives have a fitted effect of over 60% in size
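Multi-concentration cytotoxicity screen in KB-3-1 cells grown in DMEM lacking phenol red with 10% FBS. After 72 h at 37 °C with compound, ATP-dependent luminescence was recorded.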
HT1080 IDH1KD tx: qHTS for induction of synthetic lethality in tumor cells producing 2HG: qHTS for the HT-1080-IDH1KD cell line. HT-1080 IDH1 knockdown viability, ATP luminescence, 48 h. 360,000 tested, 2% active. Potency, µM (series often up to 46.1 µM), without a hit: at the top dose activity, negative = toxicity, usual class: cytotoxic. AID 686971, 2013;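 also: 0% = DMSO wells and -100% = cell-free medium wells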
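Assay cells: HT-1080 with IDH1 knockdown, 750 per well, RPMI/5% FBS. Exposure: 48 h at 37 °C following 2 h pre-incubation. Read: CellTiter-Glo luminescence; fitted concentration-response, curve class assigned.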
HT1080NT lethal: qHTS for induction of synthetic lethality in tumor cells producing 2HG: qHTS for the HT-1080-NT fibrosarcoma cell line; HT-1080-NT fibrosarcoma viability, CellTiter-Glo ATP luminescence, 48 h; Potency, µM (titrated, usually from 46.1 µM), without a hit: top-dose activity, negative = less viability, hits mostly cytotoxic; 360,000 tested, 1.6% active;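 also: NT is the 2HG producing partner of a matched IDH1 knockdown line; 0% = DMSO-treated cells and -100% = media-only wells without cells; nearly all actives have a fitted effect of over 55% in size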
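Fibrosarcoma NT cells, 750 per well in 5% FBS RPMI, were exposed to compound for 48 hours. Viability: CellTiter-Glo luminescence.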
KB-V1 cytotox: qHTS assay for MDR1-selective chemotherapeutics: Primary screen using the drug-selected MDR subline cells KB-V1 | 400,000 tested, 3.4% active | AID 1347076, 2019 | KB-V1 MDR cells viability, CellTiter-Glo, 72 h | Potency, µM (series often up to 46.1 µM), actives largely listed as cytotoxic; also: nearly all actives have a fitted effect of over 60% in size
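Cytotoxicity via CellTiter-Glo luminescence after 72 h compound exposure at 37 degrees C. Cells: drug-selected KB-V1 line, DMEM phenol-red free plus 10% FBS. Compounds tested at multiple concentrations; normalized data fitted to concentration-effect curves.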
DT40 TDP1 CPT: qHTS for Inhibitors of human tyrosyl-DNA phosphodiesterase 1 (TDP1): qHTS in cells in presence of CPT; 420,000 tested, 12% active; Potency, µM (titrated, usually from 46.2 µM), for the others: at the top dose activity change, negative = growth inhibition, actives largely listed as inhibitors; chicken DT40 Tdp1-/-;hTDP1 cells + 20 nM CPT, ATP luminescence, 48 h; AID 686979, 2013; also: nearly all actives have a fitted effect of over 55% in size
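Cell growth measured by CellTiter-Glo luminescence after a minimum 48 h, 37 C compound exposure with 20 nM CPT in Tdp1-knockout DT40 cells stably expressing hTDP1, seeded 400/well; qHTS titration format.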
DT40 TDP1 no CPT: qHTS for Inhibitors of human tyrosyl-DNA phosphodiesterase 1 (TDP1): qHTS in cells in absence of CPT; DT40 Tdp1-/- hTDP1 cells, no CPT, ATP luminescence, 48 h; Potency, µM (doses to about 46.2 µM), inactives show at the highest dose activity change, negative = growth inhibition, usual class: inhibitors; 420,000 tested, 15% active; AID 686978, 2013; also: nearly all actives have a fitted effect of over 55% in size
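Camptothecin absent (DMSO only). Human TDP1-complemented DT40 knockout cells, 400 cells/well, 37 °C for minimum 48 hr; ATP measured via CellTiter-Glo, 30 min dark incubation, luminescence.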
* = called active by the depositor; i = inactive; ? = inconclusive; · = not tested or not shown. Calls follow the shape of the dose curve; as a rule, active = well fitted curve in the direction sought with a large enough effect; inconclusive = small, poorly fitted or top-dose-only effect, or another doubt; inactive = no such curve, though single readings can be large; an effect the other way counts as inactive or inconclusive. Unless noted, % is scaled to controls: 0 for no effect and ±100 for the full control effect; potency is read from the fitted curve at half-maximal effect.

SMILES	KB-3-1 cytotox	HT1080 IDH1KD tx	HT1080NT lethal	KB-V1 cytotox	DT40 TDP1 CPT	DT40 TDP1 no CPT
CCN(CC)c1nc(N)c2c(N)n(-c3ccccc3C)c(=S)c(C#N)c2c1C#N	i	7%	13%	i	-4%	-17%
CCOC(=O)C1=C(C)NC(C)=C(C(=O)OCC)C1C(=O)OCC(=O)NCc1ccco1	i	-2%	-6%	?	-55%	21µM*
COc1cc2nc3n(c(=O)c2cc1OC)-c1cc2ccccc2cc1C(=O)NC3CC(C)C (configuration not stated)	18µM*	?	-15%	?	?	?
CC(OC(=O)/C=C/c1ccco1)C(=O)NC1CCCCC1 (configuration not stated)	i	7%	6%	?	-19%	?
Cc1ccc2nc(NCCc3ccccc3)c3nncn3c2c1	i	3%	2%	i	-17%	-21%
COCCNC(=S)N(C)[C@H]1C[C@H]2c3cc(N4CCN(C)CC4)ccc3CCN2C(=O)[C@H]1[C@H](C)O	i	4%	21%	i	0%	-17%
S=C1NC[C@H](CC2CCCCC2)N1CC1CCCCC1	i	?	?	i	21µM*	23µM*
CC(C)c1nc2scc(-c3ccc(Cl)cc3)c2c(=O)n1N	i	10%	6%	?	26µM*	?
Cc1cc(C)c(S(=O)(=O)n2cnc(C)c2)c(C)c1	i	·	·	i	-2%	-3%
COc1ccc(OC(=O)CCc2c[nH]c3ccccc23)cc1	i	2%	-20%	i	-15%	?
O=C(c1cccc(F)c1)N1CCN(C(=O)c2cc(-c3ccc(Cl)cc3Cl)on2)CC1	i	-22%	-1%	?	?	18µM*
Cc1ccc(C)c(NC(=O)C(OC(=O)c2cc[n+]([O-])cc2)c2ccccc2)c1 (configuration not stated)	i	8%	8%	i	4%	10%
CCOC(=O)c1ccc2c(c1)N(Cc1ccccc1C)C(=O)c1ccccc1S2=O (configuration not stated)	i	20%	10%	?	14µM*	?
O=C(NCCNc1ccc(Cl)cc1[N+](=O)[O-])c1ccccc1F	i	-3%	-1%	i	-18%	21µM*
CCCN1CCN(C(=O)c2noc3c2COc2ccc(C)cc2-3)CC1	i	0%	18%	?	21µM*	16µM*
CCCn1c2ccccc2c2cnn(CC(=O)NC3CCCC(C)C3C)c(=O)c21 (configuration not stated)	i	0%	7%	i	?	2.1µM*
COc1ccccc1NC(=O)CCC(=O)c1ccc(-c2ccccc2)cc1	i	-7%	-10%	i	?	23µM*
Cn1cc(C(=O)NC2CCCCC2)c(=O)c2cc(S(=O)(=O)N3CCCC3)ccc21	i	13%	0%	9.2µM*	?	-29%
CCN(C(=O)CSc1nc2ccccc2c(=O)n1Cc1ccc(C)cc1)C1CCS(=O)(=O)C1 (configuration not stated)	i	7%	4%	i	?	?
O=[N+]([O-])c1ccc(S(=O)(=O)N/N=C/c2ccsc2)cc1	i	-1%	-4%	i	-13%	-7%
O=C(O)Cc1ccc(S(=O)(=O)N2CCCC2)s1	i	0%	1%	i	-4%	3%
CC(=O)c1ccc(/C=C/c2nc3ccccc3n2C)o1	i	-11%	-13%	i	?	?
